Here are results for 17 molecules from PubChem BioAssay AID720555 (National Center for Advancing Translational Sciences (NCATS), 2013).

Results filed as inconclusive are left out. Where a call stands in place of a potency, no number is given. Active and inactive are the calls of the source. The call rests on the fitted dose curve; in most records, active means well fitted inhibition curve with a large enough effect; inconclusive means small, poorly fitted or top-dose-only effect; inactive means no such curve, though single readings can be large or run the other way.

The target in this assay is RecQ-like DNA helicase BLM (Homo sapiens) (UniProt P54132). Description: qHTS for Inhibitors of Bloom's syndrome helicase (BLM): Helicase DNA unwinding fluorescent orthogonal confirmatory assay for SAR. As to conditions: fluorescence, orthogonal confirmation; series mostly up to 55.6 µM. The method, boiled down: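 Purified BLM unwound a fluorescently labelled DNA substrate at room temperature in pH 7.5 Tris buffer with 2mM ATP and 2mM MgCl2. Products were resolved on native 15% gels. Loss of single-stranded product band, normalised to no-inhibitor and no-enzyme controls, indicates inhibition.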
Chain of RecQ-like DNA helicase BLM (Homo sapiens) (P54132 whole entry, looked up): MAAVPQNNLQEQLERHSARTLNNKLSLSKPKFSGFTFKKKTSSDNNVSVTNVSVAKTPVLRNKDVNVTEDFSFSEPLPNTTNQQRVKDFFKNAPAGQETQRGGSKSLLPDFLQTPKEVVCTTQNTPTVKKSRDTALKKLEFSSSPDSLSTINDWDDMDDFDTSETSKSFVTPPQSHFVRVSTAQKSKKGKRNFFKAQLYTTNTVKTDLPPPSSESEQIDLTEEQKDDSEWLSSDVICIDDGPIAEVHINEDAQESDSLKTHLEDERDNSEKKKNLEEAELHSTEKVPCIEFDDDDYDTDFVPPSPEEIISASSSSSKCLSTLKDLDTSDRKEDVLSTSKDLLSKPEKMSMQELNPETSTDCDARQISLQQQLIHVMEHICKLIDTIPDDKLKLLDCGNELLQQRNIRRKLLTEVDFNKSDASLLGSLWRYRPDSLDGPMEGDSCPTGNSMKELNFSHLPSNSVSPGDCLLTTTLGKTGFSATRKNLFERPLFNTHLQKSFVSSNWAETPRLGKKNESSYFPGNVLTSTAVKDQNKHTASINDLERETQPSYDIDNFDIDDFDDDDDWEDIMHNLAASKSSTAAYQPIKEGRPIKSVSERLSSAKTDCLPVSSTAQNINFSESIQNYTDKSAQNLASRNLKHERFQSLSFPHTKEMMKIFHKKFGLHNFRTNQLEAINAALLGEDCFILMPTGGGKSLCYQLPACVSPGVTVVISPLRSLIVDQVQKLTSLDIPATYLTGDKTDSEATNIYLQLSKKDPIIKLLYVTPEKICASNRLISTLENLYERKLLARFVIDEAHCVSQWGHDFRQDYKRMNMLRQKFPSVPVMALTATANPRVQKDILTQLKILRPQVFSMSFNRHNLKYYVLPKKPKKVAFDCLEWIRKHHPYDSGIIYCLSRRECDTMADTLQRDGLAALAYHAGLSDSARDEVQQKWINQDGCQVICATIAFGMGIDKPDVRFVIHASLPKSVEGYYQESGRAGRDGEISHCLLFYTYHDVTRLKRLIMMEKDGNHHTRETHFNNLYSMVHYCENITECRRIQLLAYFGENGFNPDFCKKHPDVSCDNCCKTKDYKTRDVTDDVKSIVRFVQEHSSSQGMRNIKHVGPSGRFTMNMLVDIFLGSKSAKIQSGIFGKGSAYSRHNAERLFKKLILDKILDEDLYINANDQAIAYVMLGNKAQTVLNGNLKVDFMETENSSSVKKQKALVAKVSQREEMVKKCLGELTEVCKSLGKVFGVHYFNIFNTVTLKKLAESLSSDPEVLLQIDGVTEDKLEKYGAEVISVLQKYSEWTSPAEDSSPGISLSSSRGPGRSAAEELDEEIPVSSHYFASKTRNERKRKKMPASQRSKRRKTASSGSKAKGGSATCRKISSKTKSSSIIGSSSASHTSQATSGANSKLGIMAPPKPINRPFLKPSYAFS
(In general: Quantitative high-throughput screening tests each substance at several concentrations.)
For the molecule `O=C(Nc1ccc2sccc2c1)Nc1nnc(-c2ccncc2)s1`, the Potency was 10 µM (active).
The entry for `CN(C(=O)Nc1ccc2ccccc2c1)c1nnc(-c2ccncc2)s1` is “inactive”; for `O=C(Nc1ccc(-n2ccnc2)c(F)c1)Nc1nnc(-c2ccncc2)s1` it is 10 µM (active); for `O=C(Nc1ccc(-c2cn[nH]c2)c(C(F)(F)F)c1)Nc1nnc(-c2ccncc2)s1` it is 15.8 µM (active).
In the case of `S=C(Nc1ccc(Cl)c(Cl)c1)Nc1nnc(-c2ccncc2)o1`, the Potency entry is “inactive”.
To `Cc1cnccc1-c1nnc(NC(=O)Nc2ccc(F)c(C(F)(F)F)c2)s1` belongs 1.26 µM (active); to `COc1ccc(NC(=O)Nc2ccc(-c3nc4ccccc4[nH]3)cc2)cc1OC`, “inactive”; to `N/C(=N\c1nnc(-c2ccncc2)s1)Nc1ccc(Cl)c(Cl)c1`, 14.1 µM (active).
The figure for `N#Cc1cc(NC(=O)Nc2nnc(-c3ccncc3)s2)ccc1F` is 1.41 µM (active); for `CC(C)(C)c1ccc(-c2nnc(NC(=O)Nc3ccc4ccccc4c3)s2)cc1` it is “inactive”.
On to `O=C(Nc1ccc2ccccc2c1)Nc1nnc(-c2ccc(O)cc2)s1`, for which the Potency result is “inactive”.
The entry for `CCOC(=O)c1cccc(NC(=O)Nc2nnc(-c3ccncc3)s2)c1` is “inactive”; for `COc1ccccc1CNC(=O)Nc1nnc(-c2ccncc2)s1` it is “inactive”.
The entry for `CC(C)(C)NC(=O)Nc1nnc(-c2ccncc2)s1` is “inactive”; for `O=C(Nc1ccccc1)Nc1nnc(-c2ccncc2)s1` it is “inactive”.
To `O=C(Nc1ccc2sccc2c1)Nc1nnc(-c2cccnc2)s1` belongs 10 µM (active); to `O=C(Nc1ccc2ccccc2c1)Nc1nnc(-c2ccccc2Cl)s1`, “inactive”.
